Results as given in the supplement of paper PMC9262897, “Low-cost anti-mycobacterial drug discovery using engineered E. coli” (Nature Communications, 2022).
Counter-ions that a name gives are not always drawn. ± gives the standard deviation of the averaged measurements.

Assays:
Experiment in all cases: growth (OD600 after 10 h); higher = more growth (less inhibition)
[1] = test system: E. coli TESEC Alr+ wild-type control; details: compound 0.1 mM; raw OD600 reference: median of DMSO wells 0.241, cell-free background 0.041
Procedure: (§1)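 TESEC Mtb Alr E. coli, or the Alr+ wild-type control, in 384-well plates with Prestwick library compounds at 0.1 mM and 1% DMSO, across arabinose induction levels of 1E3 to 1E7 nM. Growth is read as OD600 after 10 h at 37 °C in triplicate biological replicates.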

E. coli TESEC Mtb Alr [2] = details: compound 0.1 mM
Procedure: as §1

E. coli TESEC Mtb Asd = details: compound 0.1 mM
Procedure: (§2)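 TESEC E. coli strains in which the native enzyme is deleted and replaced by arabinose-inducible Mtb Asd, DapB, CysH or TrpD, each grown in its selective medium. Strains were screened against the Prestwick library at 0.1 mM and 1% DMSO in 384-well format at low and high arabinose induction. Growth is read as OD600 after 10 h in triplicate.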

E. coli TESEC Mtb DapB = details: compound 0.1 mM
Procedure: as §2

[3] = test system: E. coli TESEC Alr+ wild-type control; details: compound 0.1 mM; raw OD600 reference: median of DMSO wells 0.49, cell-free background 0.052
Procedure: (§3)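 TESEC Mtb Alr E. coli (ΔaraC ΔtolC ΔentC Δalr ΔdadX, arabinose-inducible Mtb Alr) or the Alr+ wild-type control strain, grown in defined M9-fructose medium without D-alanine in 96-well plates with Prestwick library compounds at 0.1 mM and 1% DMSO. Low Alr induction is 0.1 µM arabinose and high induction is 10 mM arabinose.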

E. coli TESEC Mtb Alr [4] = details: compound 0.1 mM; remark: listed apart in the source
Procedure: as §3

[5] = arabinose 1000 nM, raw OD600 reference: median of DMSO wells 0.294, cell-free background 0.041
[6] = arabinose 10000 nM, raw OD600 reference: median of DMSO wells 0.264, cell-free background 0.041
[7] = arabinose 100000 nM, raw OD600 reference: median of DMSO wells 0.201, cell-free background 0.041
[8] = arabinose 1000000 nM, raw OD600 reference: median of DMSO wells 0.193, cell-free background 0.041
[9] = arabinose 10000000 nM, raw OD600 reference: median of DMSO wells 0.146, cell-free background 0.041
[10] = arabinose induction (level): High, raw OD600 reference: median of DMSO wells 0.331, cell-free background 0.041
[11] = arabinose induction (level): Low, raw OD600 reference: median of DMSO wells 0.417, cell-free background 0.041
[12] = arabinose induction (level): High, raw OD600 reference: median of DMSO wells […], cell-free background 0.041
[13] = arabinose induction (level): Low, raw OD600 reference: median of DMSO wells 0.227, cell-free background 0.041
[14] = arabinose 100 nM, raw OD600 reference: median of DMSO wells 0.413, cell-free background 0.052
[15] = arabinose 10000000 nM, raw OD600 reference: median of DMSO wells […], cell-free background 0.052

| SMILES | growth [1] | growth (E. coli TESEC Mtb Alr [2]; [5]) | growth (E. coli TESEC Mtb Alr [2]; [6]) | growth (E. coli TESEC Mtb Alr [2]; [7]) | growth (E. coli TESEC Mtb Alr [2]; [8]) | growth (E. coli TESEC Mtb Alr [2]; [9]) | growth (E. coli TESEC Mtb Asd; [10]) | growth (E. coli TESEC Mtb Asd; [11]) | growth (E. coli TESEC Mtb DapB; [12]) | growth (E. coli TESEC Mtb DapB; [13]) | growth [3] | growth (E. coli TESEC Mtb Alr [4]; [14]) | growth (E. coli TESEC Mtb Alr [4]; [15]) |
| --- | --- | --- | --- | --- | --- | --- | --- | --- | --- | --- | --- | --- | --- |
| O=C1c2cccc(O)c2C(=O)c2c(O)cccc21 [1,8-Dihydroxyanthraquinone] | 0.132 ± 0.0039 | 0.15 ± 0.013 | 0.0699 ± 0.015 | 0.138 ± 0.0019 | 0.0486 ± 0.0032 | 0.153 ± 0.0021 | 0.187 ± 0.013 | 0.147 ± 0.0069 | 0.189 ± 0.0068 | 0.255 ± 0.067 | 0.383 ± 0.011 | 0.361 ± 0.0048 | 0.218 ± 0.013 |
| CC(C)(C)NC(=O)[C@H]1CC[C@H]2[C@@H]3CC[C@H]4NC(=O)C=C[C@]4(C)[C@H]3CC[C@]12C [Finasteride] | 0.121 ± 0.003 | 0.201 ± 0.015 | 0.201 ± 0.0065 | 0.133 ± 0.0022 | 0.0954 ± 0.00085 | 0.144 ± 0.0043 | 0.308 ± 0.064 | 0.268 ± 0.064 | 0.183 ± 0.0049 | 0.228 ± 0.006 | 0.351 ± 0.011 | 0.366 ± 0.022 | 0.182 ± 0.03 |
| COc1ccc(C(=O)CC(=O)c2ccc(C(C)(C)C)cc2)cc1 [Avobenzone] | 0.116 ± 0.017 | 0.188 ± 0.026 | 0.197 ± 0.016 | 0.176 ± 0.02 | 0.107 ± 0.033 | 0.109 ± 0.0074 | 0.277 ± 0.068 | 0.27 ± 0.0061 | 0.202 ± 0.072 | 0.239 ± 0.055 | 0.533 ± 0.076 | 0.247 ± 0.058 | 0.267 ± 0.0055 |
| CO[C@H]1/C=C/O[C@@]2(C)Oc3c(C)c(O)c4c(O)c(c(/C=N/N5CCN(C)CC5)c(O)c4c3C2=O)NC(=O)/C(C)=C\C=C\[C@H](C)[C@H](O)[C@@H](C)[C@@H](O)[C@@H](C)[C@H](OC(C)=O)[C@@H]1C [Rifampicin] | 0.0429 ± 0.0015 | 0.0442 ± 0.003 | 0.04117 ± 0.00021 | 0.0444 ± 0.0018 | 0.04127 ± 0.00012 | 0.043 ± 0.0014 | 0.0643 ± 0.011 | 0.0572 ± 0.0093 | 0.106 ± 0.094 | 0.0504 ± 0.00072 | 0.05337 ± 0.00042 | 0.0557 ± 0.00079 | 0.0524 ± 0.00092 |
| NC12CC3CC(CC(C3)C1)C2 [Adamantamine fumarate] | 0.253 ± 0.0038 | 0.299 ± 0.0054 | 0.271 ± 0.005 | 0.248 ± 0.034 | 0.209 ± 0.014 | 0.145 ± 0.0061 | 0.353 ± 0.052 | 0.457 ± 0.0081 | 0.2 ± 0.0046 | 0.214 ± 0.0073 | 0.469 ± 0.056 | 0.407 ± 0.0076 | 0.368 ± 0.026 |
| O=P(O)(O)C(O)(Cc1cccnc1)P(=O)(O)O [Risedronic acid monohydrate] | 0.247 ± 0.0087 | 0.2984 ± 0.0028 | 0.265 ± 0.0074 | 0.191 ± 0.0063 | 0.196 ± 0.0097 | 0.156 ± 0.0062 | 0.278 ± 0.053 | 0.376 ± 0.05 | 0.192 ± 0.014 | 0.26 ± 0.052 | 0.608 ± 0.083 | 0.426 ± 0.015 | 0.277 ± 0.011 |
| NC(=O)OCC(COC(N)=O)c1ccccc1 [Felbamate] | 0.24 ± 0.0061 | 0.288 ± 0.0029 | 0.26 ± 0.0095 | 0.201 ± 0.023 | 0.204 ± 0.0095 | 0.137 ± 0.0061 | 0.423 ± 0.044 | 0.316 ± 0.031 | 0.224 ± 0.0049 | 0.212 ± 0.0076 | 0.608 ± 0.097 | 0.405 ± 0.011 | 0.369 ± 0.025 |
| COC(=O)C1=C(C)NC(C)=C(C(=O)OC2CCCN(Cc3ccccc3)C2)C1c1cccc([N+](=O)[O-])c1 (centres undefined) [Benidipine hydrochloride] | 0.184 ± 0.005 | 0.148 ± 0.005 | 0.177 ± 0.012 | 0.168 ± 0.011 | 0.107 ± 0.0056 | 0.119 ± 0.024 | 0.162 ± 0.0021 | 0.157 ± 0.0085 | 0.17 ± 0.022 | 0.192 ± 0.016 | 0.295 ± 0.015 | 0.353 ± 0.018 | 0.122 ± 0.028 |
